Compound activity deposited in PubChem BioAssay by several laboratories.
GLD-1 TGE inh: GLD-1-TGE RNA interaction inhibition (C. elegans). Q17339. purified GLD-1 + fluorescein TGE RNA, fluorescence polarization. inhibition, % at 5.96 µM. actives 0.44% (n = 320,000). AID 2280;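 active = percent inhibition above a per-plate cutoff, the plate mean of test compounds plus 3 SD, cut at about 30% in these data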;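 note: 0% = DMSO wells with GLD-1 and probe and 100% = wells lacking GLD-1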
Target sequence (Q17339 whole entry, looked up): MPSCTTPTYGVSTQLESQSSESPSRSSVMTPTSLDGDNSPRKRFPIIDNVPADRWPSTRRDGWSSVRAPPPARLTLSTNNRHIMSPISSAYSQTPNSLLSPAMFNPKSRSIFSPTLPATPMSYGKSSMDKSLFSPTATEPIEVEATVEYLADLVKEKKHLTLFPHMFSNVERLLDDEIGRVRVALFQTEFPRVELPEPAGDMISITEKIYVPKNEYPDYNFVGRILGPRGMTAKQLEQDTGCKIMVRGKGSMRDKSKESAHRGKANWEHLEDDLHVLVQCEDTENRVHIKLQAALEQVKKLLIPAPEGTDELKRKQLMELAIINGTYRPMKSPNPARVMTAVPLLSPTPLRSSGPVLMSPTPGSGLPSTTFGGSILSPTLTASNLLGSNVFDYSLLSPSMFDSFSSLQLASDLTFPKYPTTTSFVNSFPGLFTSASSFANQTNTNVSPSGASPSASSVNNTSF
MEX-5 binding: C. elegans MEX-5 TCR-2 RNA binding activity; actives 0.38% (n = 300,000); MEX-5/FITC-TCR2 RNA binding, fluorescence polarization; active compounds read low; activity score (negative = inhibition of binding), % at 10 µM; AID 1832;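 active = inhibition past about -25% in most replicates, and total fluorescence under double the plate's negative control median, limit read from the data; inconclusive = replicates evenly split on the limit, or fluorescence at least double controls; inactive = too little inhibition in most replicates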;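 note: 0% = DMSO and -100% = 5 µM competing unlabeled TCR2 RNA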
EBV gp42 block: blocks Epstein-Barr virus glycoprotein 42 binding | Q1HVG2 | Fluorescence polarization binding assay, mP read-out | inhibition, % (tested at 21.74 µM) | actives 0.42% (n = 220,000) | AID 1085; in the data active = inhibition above about 50%
BCLXL inh: inhibitors of human Bcl-xL. GST-Bcl-xL / FITC-Bim BH3 peptide fluorescence polarization. inhibition, % at 10.9 µM. actives 0.7% (n = 320,000). AID 2129;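 active = inhibition above the mean of all tested compounds plus 3 SD, cutoff set per campaign, cut at about 30% in these data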;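 note: 0% = DMSO wells and 100% = unlabeled Bim-BH3 peptide competitor; inhibitors lower millipolarization by displacing the labeled peptide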
Target sequence (Q07817 whole entry, looked up): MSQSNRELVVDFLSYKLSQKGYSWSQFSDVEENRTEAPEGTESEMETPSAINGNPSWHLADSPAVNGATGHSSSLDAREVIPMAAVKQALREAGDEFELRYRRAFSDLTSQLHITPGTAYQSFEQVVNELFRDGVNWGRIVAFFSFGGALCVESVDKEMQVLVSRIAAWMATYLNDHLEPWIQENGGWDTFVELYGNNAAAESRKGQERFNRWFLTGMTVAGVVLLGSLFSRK
E coli Lon inh: inhibits E. coli Lon protease; AID 602123; inhibition, % at 7.94 µM; actives 0.42% (n = 360,000); purified E. coli Lon protease, fluorescence polarization; in the data active = inhibition above about 13%, passing the limit was not always enough;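 note: 0% = enzyme with probe and DMSO and 100% = no enzyme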
Starred values were filed as active, the others as inactive; i = inactive; ? = inconclusive; . = no result shown; + = active, no number. Shown are actives, neighbours in structure and some others; about 1.3% of the full set was active somewhere.

SMILES | GLD-1 TGE inh | MEX-5 binding | EBV gp42 block | BCLXL inh | E coli Lon inh
CSCC(C)N1CCC(n2nccc2NC(=O)c2ccccc2C)CC1 (configuration not stated) | 23.0 | -4.6 | . | 37.8* | -4.8
COc1ccc(-c2csc(NC(=O)CSc3nc(C)cs3)n2)cc1 | 2.7 | 1.1 | -2.1 | 5.3 | 1.9
Cc1ccccc1C1(CCN2CCCCC2)CCOC(C)(C)C1 (configuration not stated) | 2.6 | 0.8 | -8.1 | 3.1 | 1.1
COc1ccccc1C(=O)Nc1ccc2c(c1)nc(CCNC(=O)c1ccco1)n2C | 1.7 | -3.1 | . | 4.3 | 5.2
CCOC(=O)C1=C(O)/C(=C/c2cn(CC(=O)N3CCCC3)c3ccccc23)SC1=Nc1ccccc1 | . | -46.5* | -7.0 | . | -13.7
CCN(CC)c1ccc(/C=C(\C#N)C(=O)c2ccc(Br)cc2)cc1 | 63.2* | -16.4 | + | 52.4* | i
CCN(CC)c1ccc(N=Nc2nn(C)c(C)c2[N+](=O)[O-])cc1 | -2.0 | 0.1 | -16.2 | 0.5 | 0.7
CCOC(=O)c1ccc(N2CCOCC2)c(NC(=O)c2ccc3c(c2)OCO3)c1 | 0.6 | -1.5 | . | 0.2 | -3.3
CCN(CC)C(=O)c1ccc(S(=O)(=O)c2ccccc2)cc1 | 5.3 | 1.1 | . | 4.6 | -14.7
CCOC(=O)c1cc(-c2ccccc2)sc1NC(=S)Nc1cc(C)ccn1 | -0.8 | -57.4* | -87.2 | 2.3 | -2.4
CC(=O)Nc1cccc(-c2csc(C(C)(O)c3ccc(F)c(F)c3)n2)c1 (configuration not stated) | . | . | . | . | 9.3
Nc1nc2ccc(Cl)cc2cc1C(=O)NCCc1c[nH]c2ccccc12 | . | . | . | . | 3.0
O=[N+]([O-])c1ccc(N=Nc2ncc[nH]2)cc1 | . | -32.2* | . | . | -20.2
CC1=C(C(=O)N(C(C)C)C(C)C)CC(CC(=O)NCc2ccco2)C(=O)N1Cc1ccccc1 (configuration not stated) | . | . | . | . | 3.5
CCC1c2ccc(C)n2CCN1C(=O)Nc1ccc(F)cc1 (configuration not stated) | 24.5 | -0.7 | -1.2 | 45.5* | 6.8
Cc1ccc2ncccc2c1NC(=S)NC(=O)c1ccccc1 | 6.0 | 0.8 | 14.0 | 5.2 | -8.2
Cc1oc2ccc(O)cc2c1C(=O)c1ccccc1 | -0.1 | -1.2 | . | -2.2 | -1.7
N#CC1(C#N)CC(C=O)=C(N)C1(C#N)CC(=O)C12CC3CC(CC(C3)C1)C2 (configuration not stated) | -8.6 | 1.1 | 142.1* | 11.3 | -18.6
Cc1ccc(/C=C/C(=O)OCc2nc(N)nc(Nc3ccccc3C)n2)o1 | 7.8 | 2.5 | 85.5* | 4.4 | -4.2
O=C(COC(=O)/C=C/c1cccc(Cl)c1Cl)Nc1ccc2[nH]c(=O)[nH]c2c1 | 0.5 | . | . | -4.8 | -5.7
Cc1ccc(C)c(NC(=S)N2CCC(NC(=O)c3ccccc3)CC2)c1 | -1.3 | -0.7 | . | 11.1 | -4.6
CC1=Nc2ccc(C)cc2/C1=C/c1c(N)n2nc(CC(=O)N3CCOCC3)sc2nc1=O | -32.0 | -51.8* | . | -11.1 | -89.4
Cc1ccc(N=Nc2c(O)n(CN3CCOCC3)c3ccccc23)cc1 | 89.1* | -27.8* | 94.0* | 96.4* | -15.6
COc1cccc(C(NC(C)=O)c2nc(-c3cccc(F)c3)cs2)c1 (configuration not stated) | . | . | . | . | -8.0
O=C(O)c1cccc2c1C(=O)c1ccccc1C2=O | 5.9 | 1.1 | -4.3 | 5.5 | -10.8
SMILES | GLD-1 TGE inh | MEX-5 binding | EBV gp42 block | BCLXL inh | E coli Lon inh
COc1cccc2c1NC(C(=O)O)C1CC=CC21 (configuration not stated) | 4.1 | -76.4* | 62.5* | 78.5* | -11.7
Cc1ccc(S(=O)(=O)Nc2ccccc2F)cc1C(=O)NNC(=O)c1ccccc1O | 0.9 | -37.2* | . | 4.1 | 5.8
CC(C)(C)NC(=O)NC(=O)CN1CCCc2ccccc21 | 6.1 | . | -1.8 | 76.9* | -29.9
O=C1N=c2ccc(Br)cc2=C1c1sc(=O)[nH]c1O | 2.3 | -26.2* | . | 20.1 | .
Cc1ccc(N2C(=O)CC(NCC3CCCO3)C2=O)cc1 (configuration not stated) | -0.3 | -0.4 | -10.7 | 9.0 | -13.5
COc1ccc(C2C(C(C)=O)=C(C)N=c3s/c(=C\c4cc(C)n(C)c4C)c(=O)n32)c(OC)c1 (configuration not stated) | -111.4 | -38.5* | 92.2* | -41.7 | i
Cc1cnn(C(=O)c2cc(-c3ccccn3)nc3ccc(Cl)cc23)c1 | 0.8 | 0.5 | -0.3 | 31.1* | 9.8
N#Cc1ccc(C(=O)N2CCCC(c3cc(C(=O)NCc4cccnc4)no3)C2)cc1 (configuration not stated) | . | . | . | . | -3.6
CC(C)=C(C#N)c1nc2ccccc2s1 | -60.1 | 3.9 | -10.4 | -19.6 | -51.5
Cc1ccc(S(=O)(=O)Nc2nc3ccccc3nc2NCc2ccco2)cc1 | 24.7 | 1.7 | 17.6 | 40.5* | 38.4*
O=c1[nH]c2ccccc2nc1Cc1ccccc1 | 3.9 | -0.3 | -19.0 | 7.3 | 1.1
CN1C(=O)/C(=C/c2ccc(-c3ccccc3[N+](=O)[O-])o2)SC1=Nc1ccc(Cl)c(C(=O)O)c1 | 25.5 | ? | -2.5 | 43.7* | -3.8
CC1(OC(=O)C2CCCC2)C(=O)C=C2C=C(c3ccsc3)N(CC3CC3)C=C2C1=O (configuration not stated) | 16.9 | 1.0 | -15.4 | 27.2 | 8.9
Cc1cc(C)cc(NC(=S)NCc2ccc3[nH]c4c(c3c2)CCCC4)c1 | 13.8 | 0.4 | 0.0 | 5.7 | -10.6
CCN(C(=O)CSc1nnc(SC(C)C)s1)C1CCS(=O)(=O)C1 (configuration not stated) | 2.1 | . | . | 0.7 | 9.1
CC1CCCCN1CCNC(=O)C1CCCN(c2ncnc3c2nc2n3CCCCC2)C1 (configuration not stated) | 15.0 | -1.6 | . | 38.8* | 2.6
COc1ccc(NC(=O)c2ccc(Cl)nc2)cc1S(=O)(=O)N1CCOCC1 | 2.2 | . | . | 3.9 | -6.2
CC1CC(C)CN(CCCNC(=O)C2CCCN(c3ncnc4c3nc3n4CCCCC3)C2)C1 (configuration not stated) | 41.2* | 0.0 | . | 4.4 | -4.5
CCOC(=O)c1sc(=S)n(-c2ccc(F)c(F)c2)c1N | 7.2 | 0.9 | -12.8 | 6.8 | 2.0
CCOc1ccc(N2C(=O)CC(Cc3cc(C)cc(C)c3)C2=O)cc1 (configuration not stated) | . | -0.4 | . | . | -5.6
CCN1CCc2c(sc(N)c2C(N)=O)C1 | 22.8 | -21.2 | 8.3 | 60.8* | 2.5
COc1ccc(C)cc1Nc1n[n+](C)c(-c2c3ccccc3cc3ccccc23)s1 | 13.4 | -17.3 | . | 31.7* | .
COC(=O)c1ccc(=O)c2nc3/c(=C/O)c(O)cc(=O)c3[nH]c12 | 3.7 | . | 98.2* | 90.3* | -1.9
CC(=O)N1CCc2cc(NC(=O)C3(C)CCN3Cc3ccccc3Cl)ccc21 (configuration not stated) | . | . | . | . | -8.2
Cc1cc(O)c(C=O)c2c1C(=O)Oc1c(CO)c(O)c3c(c1O2)C(O)OC3=O (configuration not stated) | 14.4 | . | -1.0 | 48.5* | 72.2*
O=S1(=O)N[C@H](Cc2ccccc2)COc2cccc(N3CCC[C@@H]3CO)c21 | . | . | . | . | 1.4
